Bioassay records deposited in PubChem BioAssay by several laboratories.
PG9 Ab binder: binds the HIV-1 gp120 antibody PG9. 360,000 tested, 0.43% active. TR-FRET gp120-PG9 antibody binding. inhibition, % at 6.7 µM; in the data active = inhibition above about 8.5%
KLK7 zymogen act: activators of human kallikrein-7 zymogen | P49862 | purified proKLK7, EDANS-DABCYL substrate fluorescence; 100% is mature enzyme control, 0% vehicle | activation, % at 7 µM | 370,000 tested, 0.9% active | AID 652039;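 active = activation above the mean of all tested compounds plus 3 SD, computed per campaign excluding outliers beyond control limits, cut at about 13% in these data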
Target sequence (P49862 whole entry, looked up): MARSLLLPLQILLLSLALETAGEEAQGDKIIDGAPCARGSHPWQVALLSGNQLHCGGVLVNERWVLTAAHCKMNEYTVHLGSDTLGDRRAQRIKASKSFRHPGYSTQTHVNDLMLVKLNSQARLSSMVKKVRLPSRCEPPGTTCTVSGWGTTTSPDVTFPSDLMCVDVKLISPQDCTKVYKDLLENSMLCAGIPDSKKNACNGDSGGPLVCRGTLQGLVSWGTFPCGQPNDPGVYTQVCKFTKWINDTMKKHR
GASC-1 inh: inhibitors of human GASC-1 (JMJD2C) demethylase. Q9H3R0. inhibition, % at 2.35 µM. GST-JMJD2C(1-420) H3K9me3 demethylation, DELFIA europium. 330,000 tested, 0.069% active;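 active = more than half of a compound's replicate wells show inhibition beyond 50%, single wells judged on their own value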;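 also: signal counts dimethyl H3K9 product captured on neutravidin plate; 0% = median of DMSO wells and 100% = 0.3 times that DMSO median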
PP5 primary: PP5 (human) phosphatase inhibition; inhibition, % at 6.7 µM; P53041; 320,000 tested, 0.18% active; AID 1987; purified PP5c, OMFP substrate fluorescence;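 active = inhibition above the campaign's mean inhibition across all tested compounds plus 3 SD, cut at about 9.5% in these data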;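 also: 0% = DMSO only and 100% = 100 µM cantharidin control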
PP1 inh: blocks human PP1-alpha phosphatase, a PP5 counter-screen; P62136; purified PP1alpha, OMFP fluorescence; 320,000 tested, 0.9% active; inhibition, % at 6.7 µM; AID 2235;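 active = inhibition above the mean inhibition of all tested compounds plus 3 SD, computed separately for each screening campaign, cut at about 15% in these data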
Target sequence (P62136 whole entry, looked up): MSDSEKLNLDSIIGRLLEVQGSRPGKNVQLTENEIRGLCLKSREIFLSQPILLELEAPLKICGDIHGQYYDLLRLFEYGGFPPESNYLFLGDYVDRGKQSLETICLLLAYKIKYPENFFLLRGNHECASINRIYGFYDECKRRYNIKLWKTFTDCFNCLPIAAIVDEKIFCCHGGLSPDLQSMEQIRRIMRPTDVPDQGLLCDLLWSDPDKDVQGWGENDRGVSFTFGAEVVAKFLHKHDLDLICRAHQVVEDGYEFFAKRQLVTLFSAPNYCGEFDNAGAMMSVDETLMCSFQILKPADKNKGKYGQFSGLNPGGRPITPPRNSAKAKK
NR1D1 modulator: modulates human Rev-erb alpha binding to DNA; P20393; Rev-erbα–FITC-DNA binding, fluorescence polarization, 90 min; activity, % at 10 µM; 370,000 tested, 0.79% active;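 active = activity above about 14%, limit read from the data; passing the limit was not always enough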;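 also: 0% = DMSO wells with 35 nM protein and 100% = DMSO wells with 750 nM protein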
PG9 binder conf: PG9 antibody binding, confirmed. TR-FRET PG9 antibody binding, biochemical. inhibition, % at 6.7 µM. AID 651571. shares compounds with PG9 Ab binder. 1,500 tested, 90% active; in the data active = inhibition above about 9%
PGV04 Ab binding: PGV04 control antibody binding, counter-screen; TR-FRET PGV04 antibody-gp120 binding, biochemical; 1,500 tested, 95% active; AID 651604; inhibition, % at 6.7 µM; shares compounds with PG9 Ab binder; in the data active = inhibition above about 9.5%
NR1D1 mod conf: confirmation of modulators of human Rev-erb alpha DNA binding; shares compounds with NR1D1 modulator; 3,000 tested, 61% active; AID 1259319; Rev-erb alpha FITC-DNA binding, fluorescence polarization, 90 min; activation, % at 25 µM;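 active = activation at or above a set limit, or at least 3 SD above the negative control mean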;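 also: 0% = 35 nM protein with DMSO and 100% = 750 nM protein high control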
RORg counter: counter-screen for Rev-erb alpha modulators: RORgamma DNA binding; IC50, µM; purified RORgamma protein-FITC-DNA binding, fluorescence polarization; shares compounds with NR1D1 modulator; 910 tested, 8% active;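 active = Compounds whose fitted half-maximal concentration for disrupting protein-DNA binding is below 10 micromolar; the record names Rev-erb in its text, so the target is in doubt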
* hit, by the source's call; i = inactive; . = no result given. Only some compounds are listed: those with a hit (about 2.8% of all), similar ones and a draw of the others.

SMILES | PG9 Ab binder | KLK7 zymogen act | GASC-1 inh | PP5 primary | PP1 inh | NR1D1 modulator | PG9 binder conf | PGV04 Ab binding | NR1D1 mod conf | others
O=C(Cn1cnc2ccccc2c1=O)N1CCN(Cc2ccc(F)cc2)CC1 | . | -1 | . | . | . | -1 | . | . | .
Brc1ccc2ncc(Br)cc2c1 | 12* | 0 | 2 | -1 | -2 | 45* | 16* | 23* | 33* | RORg counter=>40
CC(C)c1ccc(-c2c(C#N)c(N)nc(SCC(=O)N3CCCCCC3)c2C#N)cc1 | 83* | 0 | 103 | 0 | -3 | 52* | 89* | 92* | 9
COc1ccc(-c2cc(C(=O)NN=Cc3ccccc3[N+](=O)[O-])[nH]n2)cc1 | . | 0 | . | . | . | 2 | . | . | .
CCn1c(=O)c(C(=O)Nc2ccccc2S(N)(=O)=O)c(O)c2ccccc21 | 15* | 0 | 7 | 0 | 0 | 20* | 7 | 14* | 17
CCCCN(C(=O)CSc1nn(-c2ccc(F)cc2)c(=S)s1)c1c(N)n(CCCC)c(=O)[nH]c1=O | 0 | 1 | -18 | 2 | 4 | -5 | . | . | .
C[C@@H](O[Si](c1ccccc1)(c1ccccc1)C(C)(C)C)[C@@H]1NC(=O)[C@@H]2C[C@]3(Br)c4ccccc4N(S(=O)(=O)c4ccccc4)[C@@H]3N2C1=O | . | . | . | . | . | -6 | . | . | .
CC(=O)[C@@]12O[C@](C)(c3ccccc3)O[C@@H]1CC1C3CCC4=CC(=O)CC[C@]4(C)C3CC[C@@]12C (stereo partly drawn) | . | . | . | . | . | 2 | . | . | .
Cc1ccc(OCC(=O)Nc2ccc(N3CCCC3)cc2)cc1C | -1 | 0 | 6 | 0 | 13 | 9 | . | . | .
COc1ccc(C(=O)c2ccc(OC)c(Br)c2)cc1Br | 19* | 0 | -22 | -1 | 0 | 113* | 12* | 14* | 77* | RORg counter=>40
Cc1nn(-c2ccccc2)c(Cl)c1/C=C1\SC(=S)NC1=O | 0 | 0 | -5 | 3 | 9 | 5 | . | . | .
O=C(Cc1ccccc1)Nc1nc(=O)c2ccccc2s1 | 68* | 0 | 3 | 0 | -3 | 32* | 72* | 78* | 18*
Cc1cc(C)c(NC(=O)CSc2nc3ncc(Br)cc3[nH]2)c(Cl)c1 | 35* | 0 | 2 | -2 | 1 | 47* | 39* | 63* | 64* | RORg counter=i
O=C(Nc1nc(=O)c2ccccc2s1)c1ccc(F)cc1 | 42* | -1 | 9 | 1 | 7 | 79* | 66* | 78* | 70* | RORg counter=>40
O=C(Nc1ccc2c(c1)C(=O)NC2=O)c1cccc(Cl)c1 | 17* | -19 | -19 | 1 | 3 | 16 | 28* | 47* | .
COC(=O)CSc1nnc(-c2ccc(NS(=O)(=O)c3ccc(C(C)(C)C)cc3)cc2)o1 | . | 0 | . | . | . | -12 | . | . | .
COCCn1c(-c2ccc(C)cc2)nc2c(c(=O)c3ccccc3n2C)c1=O | -1 | -1 | . | . | . | -3 | . | . | .
Cc1cc(NC(=O)CSc2nc(C(C)(C)C)nc3ccccc23)no1 | 36* | -1 | . | 1 | 0 | 36* | 44* | 55* | 13
Cc1cc(C)c(Cn2c(=O)n(CCCC(=O)NCc3ccco3)c(=O)c3sccc32)c(C)c1 | 18* | 0 | 15 | 0 | 8 | 16 | 21* | 26* | .
CCN(CC)C(=O)CC[C@H]1CC[C@]2(CCCN(Cc3ccncc3)C2)O1 | . | 1 | . | . | . | 6 | . | . | .
CSc1sc(-c2nnc(SCC(=O)Nc3ccc(Cl)cc3)n2C)c2c1C=CCC2 | 29* | 0 | 14 | -3 | 11 | 33* | 38* | 52* | 7
COc1ccc(-c2c(C)sc(NC(=O)c3ccnn3C)c2C#N)cc1 | 52* | 1 | -3 | -3 | 7 | 47* | 60* | 61* | 27*
C=CCN1[C@@H](CC(C)C)COc2cccc(F)c2S1(=O)=O | . | 0 | . | . | . | 0 | . | . | .
Cc1nc(C(=O)Nc2ccccc2Cl)cc2c1[nH]c1ccccc12 | 22* | 0 | 64 | -1 | 14 | 21* | 12* | 26* | 8
COc1ccc(-c2c(Cc3ccccc3)nc(NC(=O)c3ccccc3)n2C)cc1 | . | 0 | . | . | . | -9 | . | . | .
SMILES | PG9 Ab binder | KLK7 zymogen act | GASC-1 inh | PP5 primary | PP1 inh | NR1D1 modulator | PG9 binder conf | PGV04 Ab binding | NR1D1 mod conf | others
CCc1cc2cc(C(=O)Nc3ccc(C)cc3)sc2s1 | 31* | 0 | 11 | 0 | -1 | 45* | 29* | 36* | 17*
COC(=O)Cn1c(=NC(=O)c2sc3ccccc3c2Cl)sc2cc(S(N)(=O)=O)ccc21 | 11* | -13 | 1 | -1 | 26* | 12 | 22* | 28* | .
COc1ccc(CC(=O)OCc2cc3ccc(C)cc3[nH]c2=O)cc1 | 17* | 0 | 7 | 3 | -1 | 34* | 18* | 30* | 31*
Cc1ccc(C)c(NC(=O)c2cccc3c2-c2ccccc2C3=O)c1 | . | 0 | . | . | . | -2 | . | . | .
Cc1ccccc1OCCC(=O)Nc1ccc2c(C)cc(=O)oc2c1 | 10* | -10 | -10 | 2 | 2 | 23* | 15* | 38* | 6
S=c1[nH]nc(-c2n[nH]c3c2CCC3)n1N=Cc1c[nH]c2ccccc12 | . | 0 | . | . | . | -1 | . | . | .
O=C(CSc1ncnc2c1oc1ccccc12)Nc1cccc(Cl)c1 | 81* | 0 | -3 | 2 | 2 | 430* | 81* | 94* | 371* | RORg counter=i
O=C(O)c1ccc(Cn2cc(/C=C\[N+](=O)[O-])c3ccccc32)o1 | -1 | -1 | -7 | -1 | 2 | -5 | . | . | .
N#Cc1c(NC(=O)C2CC=CCC2C(=O)O)sc2c1CCCCCC2 (stereo not drawn) | 11* | 0 | 5 | 2 | -1 | 1 | 9.0* | 9.4* | .
COc1ccc(-n2c(SCc3ccc([N+](=O)[O-])cc3)nnc2-c2ccco2)cc1 | . | 1 | . | . | . | 3 | . | . | .
CCc1cccc(NC(=O)Cn2c(=O)c3cccn3c3ccccc32)c1 | 26* | 0 | -1 | 2 | 5 | 28* | 28* | 36* | 15
COc1cccc(CNC(=O)Cn2c(=O)c3cccn3c3ccccc32)c1 | 19* | 0 | 7 | -2 | -5 | 19* | 24* | 44* | -4
Fc1cccc2sc(Nc3nc4ccccc4s3)nc12 | 14* | -1 | -10 | 0 | -7 | 40* | 13* | 29* | 35* | RORg counter=>40
